Screening results as filed in PubChem BioAssay.
An excerpt weighted towards active compounds, which were near 27% of everything screened.
Cav32 inh – inhibitors of human Cav3.2 T-type calcium channel. O95180. Cav3.2-expressing cells, Fluo-4 calcium fluorescence FDSS; hits give low values. B-score at 10 µM. 100,000 tested, 4% active;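 active means single-dose well whose peak fluorescence ratio is a statistical outlier from its plate by either plate-standardised score or position-corrected B-score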
CYP2C9 inh – blocks human cytochrome P450 2C9. P11712. CYP2C9 Supersomes, luciferin-H conversion, luminescence. inhibition, % at 5 µM. 96,000 tested, 20% active;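 active means blocking of liver enzyme CYP2C9 beyond about 50% at 5 µM, limit read from the data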
CYP2C19 inh – human CYP2C19 inhibition. P33261. CYP2C19 Supersomes, luciferin-H EGE luminescence, 30 min. inhibition, % at 5 µM. 96,000 tested, 21% active. AID 778;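 active means CYP2C19 inhibition above a set limit at 5 µM in the primary screen, cut at about 50% in these data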
CYP2C9 activ – activators of human CYP2C9 | AID 1024 | recombinant CYP2C9, luciferin-H conversion, luminescence; hits give high values; factor 1 = untreated enzyme, 0 = blocked | 96,000 tested, 1.4% active | activation factor at 5 µM | P11712;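 active means activation factor of 2 or more for CYP2C9 at a 5 µM dose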
CYP2C19 act – increases human CYP2C19 enzyme activity; activation factor at 5 µM; AID 1025; 96,000 tested, under 10 active; recombinant CYP2C19, luciferin-H EGE luminescence; hits give high values; 0 = fully inhibited enzyme, 1 = untreated enzyme;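 active means activation factor of at least 2 at 5 µM in the primary screen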
Numbers stand for hits; 0 = inactive; - = no result given.

SMILES	Cav32 inh	CYP2C9 inh	CYP2C19 inh	CYP2C9 activ	CYP2C19 act
Cc1ccc(OCC(=O)N(Cc2ccc(N(C)C)cc2)C2CCS(=O)(=O)C2)cc1 (stereo not drawn)	0	68	54	0	0
CCn1c(=O)c(C(=O)NCc2ccccn2)c(O)c2ccccc21	0	0	0	0	0
O=C(O)C1CCN(C(=O)c2ccccc2Cl)CC1	0	0	0	0	0
Cn1c(SCc2ccccn2)nnc1-c1ccncc1	0	0	94.3	0	0
CCCn1c(=O)c(C(=O)Nc2ccccc2C(=O)OCC)c(O)c2ccccc21	0	0	0	0	0
O=C(/C=C/c1ccccc1)CC(O)(c1ccccc1)C(F)(F)C(F)F (stereo not drawn)	0	0	0	0	0
CN(C)C(=O)C1OC(C)(C)OC1C(=O)N(C)C (stereo not drawn)	0	0	0	0	0
COc1cccc(CNC(=O)C2CCN(S(=O)(=O)N3CCCC3)CC2)c1	0	0	0	0	0
Cc1ccc(C)c(C2=CSC3=NCCN23)c1	0	0	52	0	0
CCCn1c(=O)c(C(=O)NCc2ccc(OC)c(OC)c2)c(O)c2ccccc21	0	87	0	0	0
COc1ccc2c(c1)O[C@H](c1ccc3c(c1)OCO3)[C@@H](OC(=O)N[C@H]1CCCc3ccccc31)C2=O	0	-	-	-	-
Cc1ccc(NCc2nnc(SCC(=O)NCCc3ccccc3)n2C)cc1	0	0	0	0	0
CC(C)[C@H](NC(=O)NCc1ccc(Cl)cc1)C(=O)O	0	0	0	0	0
O=C(CSC1=NCCS1)Nc1ccccc1F	0	0	79	0	0
C#CCOC(=O)Nc1ccc(=O)n(Cc2c(Cl)cccc2Cl)c1	0	68.9	53.9	0	0
O=C(CSCc1cccc(Cl)c1)N/N=C/c1ccc(OCC(=O)N2CCCCC2)cc1	0	57	59	0	0
O=C(CSc1nnc2c(Cl)cc(Cl)cn12)N1CCOCC1	0	0	0	0	0
COc1ccc2c(c1)c(=O)oc1cc(OCC(=O)N3CCc4ccccc4C3)ccc12	0	61	0	0	0
O=C(O)C1CCCCC1C(=O)NCCCCc1ccccc1 (stereo not drawn)	0	0	0	0	0
Cc1ccccc1OC1C(=O)N(Cc2ccc3c(c2)OCO3)C1c1sccc1C (stereo not drawn)	0	81.5	74.4	0	0
COc1ccc(S(=O)(=O)N2CCCCCC2)cc1C(=O)OCC(=O)NCC(C)C	0	0	0	0	0
CO[C@H]1O[C@@H]2O[C@@]3(C)CC[C@H]4[C@H](C)CC[C@@H]([C@H]1C)[C@@]24OO3	0	-	-	-	-
O=C(O)CCC(=O)N1CCN(c2ccccn2)CC1	-	0	0	0	0
CC(C)C(=O)NC(=O)[C@@H]1CCCN1C(=O)/C=C/c1ccccc1	0	-	-	-	-
CCCCCCN1C(=O)C(O)=C(C(C)=O)C1c1ccc(Cl)cc1 (stereo not drawn)	-7.81	75.3	0	0	0
SMILES	Cav32 inh	CYP2C9 inh	CYP2C19 inh	CYP2C9 activ	CYP2C19 act
O=C(Nc1cccc(O)c1)C1CCCN1C(=O)OCc1ccccc1 (stereo not drawn)	-	0	0	0	0
Cc1ccc(S(=O)(=O)CNC(=O)c2ccccc2)cc1	0	0	0	0	0
O=C(CCCOc1ccc(Cl)cc1)N1CCCCC1	0	0	98	0	0
C/C(=N\N1CCN(C2c3ccccc3-c3ccccc32)CC1)c1cccnc1	0	72.9	65.7	0	0
CCOCCCNc1ncnc2c1[nH]c1ccccc12	0	0	60.3	0	0
O=[N+]([O-])c1ccc2c(c1)C(N1CCOCC1)/C(=C/COc1ccc(F)cc1)O2 (stereo not drawn)	-7.26	54.0	84.1	0	0
COC(=O)c1ccc(C2C(C(C)=O)=C(C)Nc3ncnn32)cc1 (stereo not drawn)	0	0	96	0	0
O=C(NCc1cn2ccsc2n1)c1cccc(C(F)(F)F)c1	0	0	0	0	0
CN(C)S(=O)(=O)N1CCC(Cc2ccccc2)CC1	0	-	-	-	-
CCOC(=O)c1ccccc1NS(=O)(=O)c1ccc(C)cc1	0	0	59.7	0	0
CCc1nn(CC(=O)O)c(=O)c2ccccc12	0	0	0	0	0
O=C(NC1CC2CCC(C1)N2Cc1nnnn1Cc1ccco1)NC12CC3CC(CC(C3)C1)C2 (stereo not drawn)	0	54	71	0	0
CCOC(=O)c1cnc(-n2nc(C)cc2C)nc1NCc1ccccc1	0	68	0	0	0
O=[N+]([O-])c1ccc(OC/C=C2\Oc3ccc([N+](=O)[O-])cc3C2N2CCOCC2)cc1 (stereo not drawn)	0	0	70.6	0	0
C1CCc2nnc(-c3nnc4n3CCCCC4)n2CC1	0	0	0	0	0
O=C(Oc1cccc([N+](=O)[O-])c1)c1cc(-c2ccccc2)nc2ccccc12	0	0	0	0	0
COC(=O)C1CCN(C(=O)c2ccccc2NC(C)=O)CC1	0	0	0	0	0
O=C(C1CCCCC1)N1CCCC(c2nc3c(nnn3Cc3ccccc3)c(=O)[nH]2)C1 (stereo not drawn)	0	0	0	0	0
Clc1ccc(-c2nnnn2-c2ccc(Cl)c(Cl)c2)cc1Cl	0	52.6	96.1	0	0
O=C(COc1ccccc1)Nc1cccc(-c2nnc(-c3ccccc3)o2)c1	0	52.8	0	0	0
CCOC(=O)CSCC(=O)Nc1cc(C)ccc1C	0	0	0	0	0
COc1ccc(S(=O)(=O)N2CCCN(CCC(=O)Nc3cccc(C(F)(F)F)c3)CC2)cc1	-4.59	0	0	0	0
Cc1c(NS(=O)(=O)c2ccc3c(c2)CCN3C(=O)C2CC2)c(=O)n(-c2ccccc2)n1C	0	0	0	0	0
O=C(CSc1nn(-c2ccccc2)c(=S)s1)Nn1cnnc1	0	98.1	64.4	0	0
CC(=O)c1cc2c(cc1NC(=O)CN1CCN(c3cccc(C(F)(F)F)c3)CC1)OCO2	0	-	-	-	-
SMILES	Cav32 inh	CYP2C9 inh	CYP2C19 inh	CYP2C9 activ	CYP2C19 act
O=C(CSc1cccc2cccnc12)OCC(=O)c1ccc(Br)cc1	0	0	0	0	0
COc1cc(OC)cc(C(=O)N(Cc2nc(-c3cccc(C)c3)no2)C(C)C)c1	-6.7	95	86	0	0
Cn1cnnc1SCC(=O)Nc1ccc2nc(SCc3cccc4ccccc34)sc2c1	0	0	58.6	0	0
CCn1c(SCC(=O)Nc2nc(C)cs2)nnc1-c1cccnc1	0	0	0	0	0
Cn1c(C(=O)N2CCc3ccccc3C2)cc2c(=O)n3ccccc3nc21	0	0	66	0	0
Cc1noc(/C=C/c2ccco2)c1S(=O)(=O)N1CCC(C(=O)N2c3ccccc3CC2C)CC1 (stereo not drawn)	-	70	0	0	0
COc1ccccc1NC(=O)C(=O)Nc1ccccn1	0	0	0	2.3	0
CN(C1CCCCC1)S(=O)(=O)c1ccc(S(=O)(=O)N2CCN(CCC#N)CC2)cc1	0	0	0	0	0
CC1(c2ccccc2)CC(c2ccccc2)=Nc2nonc2N1 (stereo not drawn)	0	52	94	0	0
COc1ccc(C2(CNC(=O)CCC(=O)O)CCCC2)cc1	0	0	0	0	0
CC(=O)NCCc1csc(-c2ccccc2)n1	0	-	-	-	-
